From PubChem BioAssay
NALP1 inh: blocks the NALP1 inflammasome reconstituted in yeast | S. cerevisiae NALP1/ASC/caspase-1 growth, X-gal OD620, 72 h | inhibition, % at 10 µM | actives 0.61% (n = 280,000) | AID 2071; in the data active means inhibition mostly above about 24%, no sharp cut-off; inactive means mostly below about 32%
PfHsp90 set2: inhibits growth of yeast expressing Plasmodium falciparum Hsp90. inhibition, % at 9.4 µM. S. cerevisiae expressing PfHsp90, BacTiter-Glo ATP, 48 h; yeast lacking PDR1 and PDR3 efflux regulators. actives 0.32% (n = 310,000);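 active means every replicate shows inhibition above about 80%, whatever the replicate mean, limit read from the data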
TIM10 inh: growth inhibitors of TIM10 yeast strain; S. cerevisiae TIM10 strain growth, BacTiter-Glo luminescence, 24 h; inhibition, % at 10 µM; actives 1.4% (n = 330,000); AID 463195;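 active means inhibition of 40% or more at the single tested concentration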;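 further: wild-type TIM10 isogenic control strain grown at permissive 25 °C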
SKKanGAS inh: blocks kanamycin growth of S. pyogenes SKKanGAS strain; BacTiter-Glo, 6 h; inhibition, % at 7.5 µM; actives 1.3% (n = 300,000); AID 1662;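 active means mean replicate score, as percent of positive control median, at least 50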;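 further: strain carries kanamycin resistance gene driven by streptokinase promoter and grows in 40 µg/ml kanamycin; loss of luminescence reflects streptokinase promoter inhibition or plain growth inhibition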
tim23-1 inh: growth inhibitors of tim23-1 mutant yeast; actives 1.3% (n = 330,000); S. cerevisiae tim23-1 growth, BacTiter-Glo luminescence, 24 h; inhibition, % at 20 µM;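 active means growth inhibition of the mutant yeast at or above 50%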;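 further: temperature-sensitive mutant grown at 25 °C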
tim10-1 inh: inhibits growth of tim10-1 mutant yeast; S. cerevisiae tim10-1 ts strain growth, BacTiter-Glo, 24 h; inhibition, % at 20 µM; actives 2.2% (n = 330,000); AID 463190;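 active means inhibition of at least 40%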;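 further: mutant grown at 25 °C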
tim10-1 confirm: confirmation of tim10-1 mutant yeast growth inhibitors; inhibition, % at 20 µM; S. cerevisiae tim10-1 ts strain growth, BacTiter-Glo, 24 h; actives 56% (n = 7,400); AID 463213; shares compounds with tim10-1 inh;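 active means inhibition of yeast growth at or above a set limit in either of two repeat tests at 20 µM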;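 further: tim10-1 mutant grown at permissive 25 °C to find synthetic lethal compounds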
Each line names hits and unclear results; the compound was inactive in the other large screens (follow-up assays come after a bar, where shown). A selection: hits, their analogues and other compounds. The true share with any hit is near 4.8%.

COc1cc(C=O)ccc1OC(=O)c1ccncc1	none
CCOC(=O)c1sc(NC(=O)CSc2nc3ccccc3s2)c(C(=O)OCC)c1C	none (no result: PfHsp90 set2)
COc1ccc(/C=C/C(=O)NC(=S)Nc2ccccc2)cc1OC	none
C/C(=N\O)c1cc(Cl)cc(Cl)c1O	tim10-1 inh 48 | tim10-1 confirm 43
Cn1c(=O)n(CC(=O)N2CCN(c3nnc(-c4ccccc4)c4ccccc34)CC2)c2ccccc21	none (no result: PfHsp90 set2)
O=S(=O)(Nc1ccc(-n2cccc2)cc1)c1ccc(Cl)cc1Cl	tim10-1 inh 48 | tim10-1 confirm inactive
Cc1ccc(NC(=S)NC2CCCC2)c(C)c1	none
O=C(Nc1ccccc1NC(=O)c1ccccc1F)c1ccccc1F	none
COc1cccc(N2CC(C(=O)Nc3nnc(SCC(=O)NCc4ccco4)s3)CC2=O)c1 (stereo not given)	none
O=C(NCCc1nc2ccccc2[nH]1)c1cc([N+](=O)[O-])cc([N+](=O)[O-])c1	none (no result: NALP1 inh)
COc1ccc(CNC(=O)C2CCN(S(=O)(=O)c3ccc4c(c3)CC(C)N4C(=O)C3CC3)CC2)cc1 (stereo not given)	none | tim10-1 confirm 31
O=C(CN1CCN(Cc2ccccc2)CC1)NCCNc1ccc([N+](=O)[O-])cn1	none
CCOC(=O)C(Cc1ccccc1)C(=O)Nc1ccc(N(CC)CC)cc1 (stereo not given)	none
Cc1ccc(NC(=O)c2ccc([N+](=O)[O-])o2)cc1C	none
Cc1ccccc1C(=O)c1c[nH]c(C(N)=O)c1	none
Cc1cc(=O)oc2cc(OCc3nnc(-c4ccccc4Br)o3)ccc12	tim10-1 inh 44 (no result: SKKanGAS inh) | tim10-1 confirm inactive
C[C@@H]1CN([C@H](C)CO)C(=O)c2cc(NC(=O)Nc3ccc(C(F)(F)F)cc3)ccc2O[C@H]1CN(C)Cc1ccc(Cl)c(Cl)c1	none (no result: NALP1 inh, SKKanGAS inh)
CSc1nc2nccc(/C=C\c3ccccc3)n2n1	tim10-1 inh 53 | tim10-1 confirm 38
Cc1nc2ncnn2c(C)c1CCC(=O)NCCC1=CCCCC1	none
COC(=O)c1c(NC(=O)CSc2ccccc2N)sc(C)c1C	tim10-1 inh 45.8 | tim10-1 confirm 36.0
CCc1ccc(-c2cc3c(=O)n(CC(=O)NCCCN4CCC(Cc5ccccc5)CC4)nc(C)n3n2)cc1	tim10-1 inh 52.8 | tim10-1 confirm inactive
CCN(CC)S(=O)(=O)c1ccc(C)c(NC(=O)/C=C/c2cccs2)c1	tim10-1 inh 45 | tim10-1 confirm 30
CC(=O)N1CCN(c2nc(CC(C)C)c3c(c2C#N)CCC3)CC1	tim10-1 inh 49.5 | tim10-1 confirm inactive
COc1ccc(C)c2sc(N(CCN(C)C)C(=O)c3ccc4ccccc4c3)nc12	tim10-1 inh 44.1 | tim10-1 confirm inactive
C=CCN(CC=C)c1nc2ccccc2nc1C(C#N)C(=O)OC(C)C (stereo not given)	tim10-1 inh 45 | tim10-1 confirm 38
O=C(CNC(=O)C1COc2ccccc2O1)N/N=C\c1ccc(Br)cc1 (stereo not given)	tim10-1 inh 60.0 | tim10-1 confirm inactive
O=C(c1ccco1)N(Cc1cccc(F)c1)C1CCS(=O)(=O)C1 (stereo not given)	none
O=C1c2cccnc2C(Nc2ccc(Br)cc2)N1Cc1cccs1 (stereo not given)	tim10-1 inh 41 (no result: PfHsp90 set2) | tim10-1 confirm inactive
CC(C)Cn1c(=O)c2c(nc3n2CC(C)CN3Cc2ccccc2)n(C)c1=O (stereo not given)	tim10-1 inh 40 | tim10-1 confirm inactive
Cn1cccc1C(=O)OCc1nc2ccccc2c(=O)[nH]1	none (no result: NALP1 inh, SKKanGAS inh)
COc1ccc(C(=O)Nc2ccc(Cl)cn2)cc1Cl	none
CCn1c2nc(SCCN3CCOCC3)nnc2c2cc(C)cc(C)c21	none
CCCc1c(O)nc(SC2CC(=O)N(c3ccc(C)c(Cl)c3)C2=O)[nH]c1=O (stereo not given)	none (no result: NALP1 inh, PfHsp90 set2)
O=C(Nc1ccccc1C(=O)NC1CC1)c1ccccc1	none (no result: NALP1 inh, SKKanGAS inh)
O=C(COC(=O)c1ccccc1C(=O)c1ccccc1)Nc1ccc(SC(F)F)cc1	tim10-1 inh 41 | tim10-1 confirm 31
Cc1ccc(NC(=O)CCC(=O)N/N=C/c2ccccc2O)cc1	none
O=C(O)CCCc1ccc2ccc3cccc4ccc1c2c34	tim10-1 inh 43 | tim10-1 confirm inactive
COCCCNC(=O)c1c(N)n(/N=C/c2cccs2)c2nc3ccccc3nc12	tim10-1 inh 41.5 | tim10-1 confirm inactive
